Assay results reported in PubChem BioAssay (Tox21).
A number with no mark means an inactive call. Results filed as inconclusive are left out. Entries that show only a call come without a potency. Activity calls are given as the source filed them. Unless noted, the call rests on the fitted dose curve; in most records, active means well fitted curve in the direction sought with a large enough effect in the repeat runs; inconclusive means weak or mixed curves; inactive means no such curve, though single readings can be large; an effect the other way counts as inactive or inconclusive.

Experiments:
[1] = qHTS assay to identify small molecule antagonists of the TGF-beta/Smad signaling pathway - cell viability counter screen (AID 1346824); further: nearly all actives have a fitted effect of over 50% in size
Summary of the method: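 SBE-bla HEK 293T cells, incubated overnight, then compound plus 0.25 ng/mL TGF-beta1 (stock added) for 5 hr at 37 C. Viability was read in the same wells by CellTiter-Glo luminescence after 30 min at room temperature.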

[2] = qHTS assay to identify small molecule agonists of the TGF-beta/Smad signaling pathway (AID 1346859; active means well fitted activation curve with a large enough effect in the signal ratio in the repeat runs, not every such curve was filed as active; the % refers to the signal ratio; further: series mostly up to about 77 µM)
Summary of the method: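 Stable Smad binding element-beta-lactamase HEK 293T cells; 5 hr compound exposure at 37 C under 5% CO2; 2 hr room-temperature substrate step; fluorescence excited at 405 nm, collected at 460 nm and 530 nm.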

[3] = biological target: Thyrotropin-releasing hormone receptor (Homo sapiens) (UniProt P34981); test: qHTS assay to identify small molecule antagonists of the thyrotropin-releasing hormone receptor (TRHR) signaling pathway (AID 1346877; active means well fitted inhibition curve with a large enough effect in the repeat runs, not every such curve was filed as active; further: series mostly up to about 51 µM)
Sequence of Thyrotropin-releasing hormone receptor (Homo sapiens) (P34981 whole entry, looked up): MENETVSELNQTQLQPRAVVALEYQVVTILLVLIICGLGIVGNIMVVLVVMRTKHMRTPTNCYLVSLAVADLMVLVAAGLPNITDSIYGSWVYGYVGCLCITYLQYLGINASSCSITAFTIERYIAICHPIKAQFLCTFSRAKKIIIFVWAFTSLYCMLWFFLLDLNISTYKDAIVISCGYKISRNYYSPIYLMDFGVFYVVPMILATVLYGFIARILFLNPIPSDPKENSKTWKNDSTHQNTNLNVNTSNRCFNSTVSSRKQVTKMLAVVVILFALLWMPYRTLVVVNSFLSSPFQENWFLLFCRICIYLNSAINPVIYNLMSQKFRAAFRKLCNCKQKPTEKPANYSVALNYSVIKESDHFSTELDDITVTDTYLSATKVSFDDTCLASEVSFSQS
Summary of the method: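 In this cell-based calcium flux format, HEK293 cells expressing TRHR received test compound for 5 min before the agonist TRH (1 nM final). Dye loading lasted 2 h at 37 °C.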

[4] = biological target: Thyrotropin-releasing hormone receptor (Homo sapiens) (UniProt P34981); test: qHTS assay to identify small molecule agonists of the thyrotropin-releasing hormone receptor (TRHR) signaling pathway (AID 1346891; calls by dose curve; further: series mostly up to about 58 µM)
Summary of the method: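 In 1536-format, 1500 TRHR-Hek293 cells per well grew 18 h, took up calcium dye for 2 h at 37 °C, received compound, and were read kinetically; 15-point titrations, triplicates.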

[5] = Human pregnane X receptor (PXR) small molecule agonists, qHTS cell viability counter screen (AID 1346977); further: nearly all actives have a fitted effect of over 50% in size
Summary of the method: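 Readout is CellTiter-Fluor fluorescence from PXR-Luc HepG2 cells. Plated cells rested 5hr, then were treated with compounds for 24hr at 37C and 5% CO2, with reagent present during the last hour.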

[6] = Caspase-3/7 induction in CHO-K1 cells by small molecules, qHTS cell viability counter screen (AID 1346979); further: nearly all actives have a fitted effect of over 35% in size
Summary of the method: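 To flag cytotoxic compounds, treated CHO-K1 wild-type cells were given CellTiter-Fluor at 16hr and read fluorescently after 1hr at 37C; the caspase-3/7 luminescence was measured in these same wells.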

[7] = Caspase-3/7 induction in CHO-K1 cells by small molecules, qHTS assay (AID 1346980); further: nearly all actives have a fitted effect of over 15% in size
Summary of the method: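 Wild-type CHO-K1 cells exposed to compounds for 17hr at 37 C, 5% CO2. Caspase-3/7 activity then measured by Caspase-Glo 3/7 luminescence after 30min at room temperature.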

[8] = Caspase-3/7 induction in HepG2 cells by small molecules, qHTS cell viability counter screen (AID 1346981); further: series mostly up to about 92 µM; nearly all actives have a fitted effect of over 30% in size
Summary of the method: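 Counter screen for cytotoxicity: HepG2 exposed 16 hr to compounds, then CellTiter-Fluor viability signal (fluorescence, 1 hr reagent incubation).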

[9] = biological target: Nuclear receptor subfamily 1 group I member 2 (Homo sapiens) (UniProt O75469); test: Human pregnane X receptor (PXR) small molecule agonists, qHTS assay (AID 1346982); further: nearly all actives have a fitted effect of over 35% in size
Sequence of Nuclear receptor subfamily 1 group I member 2 (Homo sapiens) (O75469 whole entry, looked up): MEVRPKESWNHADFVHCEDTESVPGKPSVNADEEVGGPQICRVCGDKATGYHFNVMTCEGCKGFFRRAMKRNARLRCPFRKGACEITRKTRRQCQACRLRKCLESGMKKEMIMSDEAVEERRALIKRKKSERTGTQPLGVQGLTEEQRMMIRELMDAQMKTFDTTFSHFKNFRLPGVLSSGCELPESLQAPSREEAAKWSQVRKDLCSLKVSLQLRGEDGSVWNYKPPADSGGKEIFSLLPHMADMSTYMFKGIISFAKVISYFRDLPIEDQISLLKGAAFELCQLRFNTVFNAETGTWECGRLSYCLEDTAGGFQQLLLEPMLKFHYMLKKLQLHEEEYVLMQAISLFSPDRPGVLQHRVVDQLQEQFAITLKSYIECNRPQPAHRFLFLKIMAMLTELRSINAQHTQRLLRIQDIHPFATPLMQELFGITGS
Summary of the method: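 Luminescence (ONE-Glo, 30 min RT) after 24 hr compound exposure of PXR-Luc HepG2 cells; cells rested 5 hr post-plating in 5% charcoal-stripped FBS medium.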

[10] = biological target: Nuclear receptor subfamily 1 group I member 2 (Rattus norvegicus) (UniProt Q9R1A7); test: Rat pregnane X receptor (rPXR) activation by small molecules, qHTS assay (AID 1346983); details: rPXR luciferase reporter cells, One-Glo luminescence, 24 h; stronger effect = higher value; further: nearly all actives have a fitted effect of over 20% in size
Sequence of Nuclear receptor subfamily 1 group I member 2 (Rattus norvegicus) (Q9R1A7 whole entry, looked up): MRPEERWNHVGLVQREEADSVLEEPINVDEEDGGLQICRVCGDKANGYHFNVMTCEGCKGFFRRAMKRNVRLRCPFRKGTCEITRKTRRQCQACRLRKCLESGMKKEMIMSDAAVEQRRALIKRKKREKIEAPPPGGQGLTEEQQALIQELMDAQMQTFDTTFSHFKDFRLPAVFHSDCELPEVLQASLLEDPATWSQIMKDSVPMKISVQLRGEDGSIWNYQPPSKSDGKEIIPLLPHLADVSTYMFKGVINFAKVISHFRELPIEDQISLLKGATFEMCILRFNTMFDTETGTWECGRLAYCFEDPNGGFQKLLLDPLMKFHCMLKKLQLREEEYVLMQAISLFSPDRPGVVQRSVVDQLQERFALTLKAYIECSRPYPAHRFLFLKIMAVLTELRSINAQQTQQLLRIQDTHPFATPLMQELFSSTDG
Summary of the method: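 Cell-based rPXR activation assay: rPXR cells, 2,000 per well, rested 5hr at 37 C, then exposed to compounds in DMSO for 24 hr at 37 C. Luciferase activity read by One-Glo luminescence after 30 min at room temperature.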

[11] = biological target: Nuclear receptor subfamily 1 group I member 2 (Homo sapiens) (UniProt O75469); test: CYP3A4 induction through human pregnane X receptor (PXR) by small molecules, qHTS assay (AID 1346984); further: nearly all actives have a fitted effect of over 40% in size
Summary of the method: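 DPX-2 reporter cells; 24h cpd, 37C; Luciferin-IPA 3uM final x3h; One-Glo 30 min RT; lumi read.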

[12] = biological target: Cytochrome P450 2C19 (Homo sapiens) (UniProt P33261); test: Cytochrome P450 Family 2 Subfamily C Member 19 (CYP2C19) small molecule antagonists: luciferase reporter qHTS assay (AID 1671197); further: nearly all actives have a fitted effect of over 65% in size; further: potency means the concentration at half of the fitted maximal effect
Sequence of Cytochrome P450 2C19 (Homo sapiens) (P33261 whole entry, looked up): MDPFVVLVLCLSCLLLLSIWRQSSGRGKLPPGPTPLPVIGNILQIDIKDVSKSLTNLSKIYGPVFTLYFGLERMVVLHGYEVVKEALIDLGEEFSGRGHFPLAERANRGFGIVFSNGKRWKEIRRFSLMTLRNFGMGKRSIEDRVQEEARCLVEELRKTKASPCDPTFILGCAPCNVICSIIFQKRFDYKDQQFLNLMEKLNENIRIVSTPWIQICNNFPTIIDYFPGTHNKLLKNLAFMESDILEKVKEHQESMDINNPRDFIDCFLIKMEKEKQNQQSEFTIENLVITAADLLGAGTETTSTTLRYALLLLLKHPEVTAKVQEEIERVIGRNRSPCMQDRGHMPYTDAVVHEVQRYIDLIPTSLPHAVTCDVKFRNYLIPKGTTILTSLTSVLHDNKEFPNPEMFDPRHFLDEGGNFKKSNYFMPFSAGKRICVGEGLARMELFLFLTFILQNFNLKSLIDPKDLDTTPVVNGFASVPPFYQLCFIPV
Summary of the method: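 P450-Glo CYP2C19 screening system; proluciferin substrate; DMSO compound stocks; 10 min RT preincubation; NADPH regeneration, 1 h at 37C; luciferin detection reagent, 20 min RT; luminescence as RLU.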

[13] = biological target: Cytochrome P450 2C9 (Homo sapiens) (UniProt P11712); test: Cytochrome P450 Family 2 Subfamily C Member 9 (CYP2C9) small molecule antagonists: luciferase reporter qHTS assay (AID 1671198); further: series mostly up to about 120 µM; nearly all actives have a fitted effect of over 50% in size
Sequence of Cytochrome P450 2C9 (Homo sapiens) (P11712 whole entry, looked up): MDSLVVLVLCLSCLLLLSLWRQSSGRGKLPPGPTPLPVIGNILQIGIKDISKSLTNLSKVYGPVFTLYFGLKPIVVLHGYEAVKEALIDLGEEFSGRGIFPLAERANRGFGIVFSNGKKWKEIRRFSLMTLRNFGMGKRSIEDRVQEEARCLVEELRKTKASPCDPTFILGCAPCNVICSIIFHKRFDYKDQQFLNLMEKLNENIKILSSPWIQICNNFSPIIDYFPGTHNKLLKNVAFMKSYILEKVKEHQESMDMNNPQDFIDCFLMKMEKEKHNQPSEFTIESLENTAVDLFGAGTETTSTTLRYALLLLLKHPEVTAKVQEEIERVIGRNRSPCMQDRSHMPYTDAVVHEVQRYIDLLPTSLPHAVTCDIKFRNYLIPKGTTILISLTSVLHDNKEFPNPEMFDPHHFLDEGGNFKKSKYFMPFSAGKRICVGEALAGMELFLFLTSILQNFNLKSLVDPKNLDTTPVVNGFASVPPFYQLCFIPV
Summary of the method: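 P450-Glo proluciferin substrate with CYP2C9 enzyme; 10 min RT preincubation, then NADPH regeneration 1 h at 37C; luciferin detection reagent 20 min RT, luminescence in relative luminescence units.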

[14] = biological target: Voltage-gated inwardly rectifying potassium channel KCNH2 (Homo sapiens) (UniProt Q12809); test: Human Ether-a-go-go-Related Gene (hERG) channel small molecule antagonists: fluorescence cell-based qHTS assay (AID 1671200);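 further: hERG-expressing U2OS cells given a thallium stimulus after FluxOR II dye loading; series mostly up to about 77 µM; nearly all actives have a fitted effect of over 50% in size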
Sequence of Voltage-gated inwardly rectifying potassium channel KCNH2 (Homo sapiens) (Q12809 whole entry, looked up): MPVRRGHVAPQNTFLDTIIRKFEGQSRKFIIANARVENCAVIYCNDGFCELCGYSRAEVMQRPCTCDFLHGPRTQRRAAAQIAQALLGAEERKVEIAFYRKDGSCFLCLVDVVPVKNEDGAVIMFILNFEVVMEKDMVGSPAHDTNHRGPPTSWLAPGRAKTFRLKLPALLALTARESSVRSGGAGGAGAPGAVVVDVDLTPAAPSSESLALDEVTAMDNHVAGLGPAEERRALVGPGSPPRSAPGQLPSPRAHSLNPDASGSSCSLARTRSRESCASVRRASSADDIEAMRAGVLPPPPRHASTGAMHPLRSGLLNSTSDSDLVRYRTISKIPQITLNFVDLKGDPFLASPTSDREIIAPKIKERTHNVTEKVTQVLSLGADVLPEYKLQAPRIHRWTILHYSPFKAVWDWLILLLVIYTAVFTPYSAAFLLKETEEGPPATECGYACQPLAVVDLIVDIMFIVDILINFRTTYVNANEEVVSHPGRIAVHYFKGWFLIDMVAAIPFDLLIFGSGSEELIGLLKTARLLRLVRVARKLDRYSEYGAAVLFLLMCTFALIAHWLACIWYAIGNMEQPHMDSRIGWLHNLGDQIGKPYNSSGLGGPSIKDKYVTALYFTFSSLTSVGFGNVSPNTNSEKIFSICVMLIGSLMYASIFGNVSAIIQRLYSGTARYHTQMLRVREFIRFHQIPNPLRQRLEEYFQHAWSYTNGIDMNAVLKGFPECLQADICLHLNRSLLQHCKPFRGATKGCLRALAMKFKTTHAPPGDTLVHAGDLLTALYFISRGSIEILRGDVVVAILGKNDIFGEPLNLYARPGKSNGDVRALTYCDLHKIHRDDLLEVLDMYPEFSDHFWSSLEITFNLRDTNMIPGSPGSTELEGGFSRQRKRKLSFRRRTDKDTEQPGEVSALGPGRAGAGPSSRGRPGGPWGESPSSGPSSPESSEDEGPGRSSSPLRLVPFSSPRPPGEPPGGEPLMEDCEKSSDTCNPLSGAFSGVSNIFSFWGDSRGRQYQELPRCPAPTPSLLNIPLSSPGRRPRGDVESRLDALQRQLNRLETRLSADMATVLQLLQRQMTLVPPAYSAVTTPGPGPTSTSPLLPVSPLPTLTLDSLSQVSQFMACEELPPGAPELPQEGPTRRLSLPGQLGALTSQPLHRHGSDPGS
Summary of the method: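 Measured: Tl+ flux via fluorescence (480/540 nm) in hERG-expressing U2OS cells after 1 h dye loading at room temperature.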

[15] = biological target: Cytochrome P450 3A4 (Homo sapiens) (UniProt P08684); test: Cytochrome P450 Family 3 Subfamily A Member 4 (CYP3A4) small molecule antagonists: luciferase reporter qHTS assay (AID 1671201); further: nearly all actives have a fitted effect of over 50% in size; further: potency means the concentration at half of the fitted maximal effect
Sequence of Cytochrome P450 3A4 (Homo sapiens) (P08684 whole entry, looked up): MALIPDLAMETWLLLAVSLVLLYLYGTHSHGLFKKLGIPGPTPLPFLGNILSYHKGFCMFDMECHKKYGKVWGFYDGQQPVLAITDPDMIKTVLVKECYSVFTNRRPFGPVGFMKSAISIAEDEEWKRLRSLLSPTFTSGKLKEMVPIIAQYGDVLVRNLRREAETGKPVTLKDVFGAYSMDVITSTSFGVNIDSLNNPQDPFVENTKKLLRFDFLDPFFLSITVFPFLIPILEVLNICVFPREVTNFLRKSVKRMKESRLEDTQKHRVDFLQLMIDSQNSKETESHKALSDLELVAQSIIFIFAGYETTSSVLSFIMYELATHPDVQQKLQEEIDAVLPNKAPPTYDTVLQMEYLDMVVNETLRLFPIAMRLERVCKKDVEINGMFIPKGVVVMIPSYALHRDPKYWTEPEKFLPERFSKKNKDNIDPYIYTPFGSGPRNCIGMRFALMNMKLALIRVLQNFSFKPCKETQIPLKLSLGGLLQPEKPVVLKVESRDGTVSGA
Summary of the method: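 Setup: enzyme-substrate mix, compound pin transfer, 10 min RT. Reaction: NADPH regeneration solution, 1 h RT. Readout: detection reagent stops turnover, luminescence measured after 20 min, expressed in relative luminescence units.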

[16] = Caspase-3/7 induction in HepG2 cells by small molecules, qHTS assay (AID 1346978); further: nearly all actives have a fitted effect of over 15% in size
Summary of the method: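 Wild-type HepG2 cells, 2,000/well, settled 5 hr at 37 C and 5% CO2, then compound-treated for 17 hr; caspase-3/7 activity read by luminescent Caspase-Glo 3/7 after 30 min at room temperature.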

[17] = biological target: Cytochrome P450 2D6 (Homo sapiens) (UniProt P10635); test: Cytochrome P450 Family 2 Subfamily D Member 6 (CYP2D6) small molecule antagonists: luciferase reporter qHTS assay (AID 1671196); further: nearly all actives have a fitted effect of over 50% in size; further: potency means the concentration at half of the fitted maximal effect
Sequence of Cytochrome P450 2D6 (Homo sapiens) (P10635 whole entry, looked up): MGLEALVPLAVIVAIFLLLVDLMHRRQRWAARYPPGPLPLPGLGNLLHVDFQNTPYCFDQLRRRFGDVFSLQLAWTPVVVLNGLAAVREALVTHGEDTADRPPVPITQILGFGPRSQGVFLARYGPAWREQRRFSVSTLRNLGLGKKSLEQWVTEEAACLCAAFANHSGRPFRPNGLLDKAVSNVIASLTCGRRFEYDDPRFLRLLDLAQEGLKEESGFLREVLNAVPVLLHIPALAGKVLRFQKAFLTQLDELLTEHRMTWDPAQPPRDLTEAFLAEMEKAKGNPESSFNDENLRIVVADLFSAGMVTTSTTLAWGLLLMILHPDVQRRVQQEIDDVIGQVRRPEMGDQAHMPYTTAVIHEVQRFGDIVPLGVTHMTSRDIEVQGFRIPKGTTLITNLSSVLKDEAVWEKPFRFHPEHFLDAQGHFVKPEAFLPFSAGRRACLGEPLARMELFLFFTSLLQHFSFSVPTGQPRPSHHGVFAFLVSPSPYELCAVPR
Summary of the method: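 Inhibition of CYP2D6 was gauged by loss of luminescence, since light produced tracks the luciferin generated from a proluciferin substrate. A 10 min room-temperature preincubation preceded 1 h NADPH-supported turnover.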

[18] = biological target: Cytochrome P450 1A2 (Homo sapiens) (UniProt P05177); test: Cytochrome P450 Family 1 Subfamily A Member 2 (CYP1A2) small molecule antagonists: luciferase reporter qHTS assay (AID 1671199); further: nearly all actives have a fitted effect of over 50% in size; further: potency means the concentration at half of the fitted maximal effect
Sequence of Cytochrome P450 1A2 (Homo sapiens) (P05177 whole entry, looked up): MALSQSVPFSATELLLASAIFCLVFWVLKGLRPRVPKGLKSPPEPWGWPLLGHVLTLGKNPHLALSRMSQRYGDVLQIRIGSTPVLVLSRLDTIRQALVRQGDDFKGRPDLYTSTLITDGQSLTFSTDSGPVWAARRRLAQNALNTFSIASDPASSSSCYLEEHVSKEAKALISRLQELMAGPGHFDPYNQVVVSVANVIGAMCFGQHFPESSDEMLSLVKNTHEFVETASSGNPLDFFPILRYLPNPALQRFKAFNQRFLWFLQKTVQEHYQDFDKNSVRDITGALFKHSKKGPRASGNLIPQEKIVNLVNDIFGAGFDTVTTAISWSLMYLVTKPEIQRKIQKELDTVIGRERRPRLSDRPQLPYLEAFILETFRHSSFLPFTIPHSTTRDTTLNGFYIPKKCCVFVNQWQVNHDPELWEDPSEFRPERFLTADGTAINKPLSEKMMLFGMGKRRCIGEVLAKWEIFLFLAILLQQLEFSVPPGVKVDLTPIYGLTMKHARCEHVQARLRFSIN
Summary of the method: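 Signal from luciferin formed by CYP1A2 from a proluciferin substrate is read as luminescence, expressed in relative luminescence units. Compounds sit with enzyme 10 min, NADPH-driven reaction runs 1 h, all at room temperature.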

Compound | outcome [1] | outcome [2] | outcome [3] | outcome [4] | outcome [5] | Potency [6] | outcome [7] | outcome [8] | Potency [9] | max activation [10] [%] | Potency [11] | Potency [12] | Potency [13] | Potency [14] | Potency [15] | outcome [16] | Potency [17] | Potency [18]
O=NN(CCCl)C(=O)NC1CCCCC1 | inactive | inactive | inactive | inactive | inactive | inactive | inactive | inactive | inactive | -2.8 | inactive | inactive | inactive | inactive | inactive | – | – | –
CCCC(CC)c1ccccc1 (stereo not given) | inactive | inactive | – | – | inactive | inactive | inactive | inactive | – | – | – | – | inactive | inactive | inactive | inactive | inactive | –
OCCN1CCOCC1 | inactive | – | – | inactive | inactive | inactive | inactive | inactive | inactive | – | – | inactive | inactive | inactive | inactive | inactive | inactive | inactive
COC(C)(OC)OC | inactive | inactive | – | inactive | inactive | inactive | inactive | inactive | inactive | – | – | – | inactive | inactive | inactive | inactive | inactive | –
Cc1cc(-c2ccccc2)nnc1NCCN1CCOCC1 | inactive | inactive | – | – | inactive | inactive | inactive | inactive | inactive | – | – | inactive | – | – | – | inactive | 8.71 µM (active) | inactive
CCC(C)C(C)=O (stereo not given) | inactive | – | inactive | inactive | inactive | inactive | inactive | inactive | inactive | – | – | – | – | – | inactive | inactive | 34.8 µM (active) | –
OC[C@@H](O)C(O)[C@@H](O)CO (stereo not given in full) | inactive | inactive | inactive | inactive | inactive | inactive | – | inactive | inactive | – | – | 40.4 µM (active) | – | inactive | inactive | inactive | inactive | inactive
C/C(CC(C)C)=N\O | inactive | inactive | – | inactive | inactive | inactive | inactive | inactive | inactive | – | – | – | inactive | inactive | inactive | inactive | inactive | inactive
CCCCCCCCCCCCCCCCCC#N | inactive | inactive | – | – | inactive | inactive | inactive | inactive | inactive | – | – | – | – | – | inactive | inactive | inactive | inactive
COP(=O)(O)OP(=O)(O)OC | inactive | inactive | – | inactive | inactive | inactive | inactive | inactive | inactive | – | – | inactive | inactive | inactive | inactive | inactive | – | –
COc1cc(OC)nc(O[C@H](C(=O)O)C(OC)(c2ccccc2)c2ccccc2)n1 | inactive | – | inactive | inactive | inactive | inactive | inactive | inactive | inactive | – | – | inactive | – | inactive | inactive | inactive | inactive | –
CC(S)C(C)S (stereo not given) | – | inactive | – | inactive | inactive | inactive | inactive | inactive | inactive | – | – | – | inactive | inactive | inactive | inactive | – | –
CCCCOCCOC(=O)COc1ccc(Cl)cc1Cl | inactive | inactive | inactive | inactive | inactive | – | inactive | inactive | inactive | – | – | 79.6 µM (active) | – | inactive | inactive | inactive | – | 20 µM (active)
CC(C)Cn1cnc2c1c(=O)n(C)c(=O)n2C | inactive | inactive | – | inactive | inactive | inactive | inactive | inactive | inactive | 0.329 | inactive | inactive | – | inactive | inactive | inactive | inactive | –
CCNC(=O)NCc1cccc(Cl)c1 | inactive | inactive | – | – | inactive | inactive | inactive | inactive | inactive | -1.55 | inactive | – | inactive | inactive | – | inactive | inactive | inactive
C/C(=C1\CCOC(=O)S1)N(C=O)Cc1cnc(C)nc1N | inactive | inactive | inactive | inactive | inactive | inactive | inactive | inactive | inactive | – | – | – | inactive | – | 15.5 µM (active) | inactive | 13.8 µM (active) | inactive
CC(=O)OC(C)=O | inactive | inactive | inactive | inactive | inactive | inactive | inactive | inactive | inactive | – | – | 72.3 µM (active) | inactive | inactive | inactive | – | inactive | inactive
Cc1ccc(C(=O)O)cc1[N+](=O)[O-] | inactive | – | – | inactive | inactive | inactive | inactive | inactive | inactive | – | – | inactive | inactive | inactive | inactive | inactive | inactive | –
